# PubChem BioAssay AID1259311 (ICCB-Longwood Screening Facility, Harvard Medical School, 2017)
# Where “and” joins values, the source holds several entries; their conditions need not be identical. Equal entries are not always repeated. The whole screen tested about 330,000 compounds, of which about 1,100 (0.33%) were called active. This excerpt belongs to a sample that is enriched for actives. Values without a mark were called inactive. Rule as the data show it: active = inhibition above about 85%; inactive = the rest.
# Test: growth inhibition of S. aureus RN4220, primary screen, OD600 (AID 1259311);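 also: plate controls were untreated cells for no effect and reference antibiotic for full effect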
# Conditions: OD600, 16 h, active compounds read high
row,Structure (SMILES),inhibition
1,O=C1CS/C(=N/N=Cc2ccncc2)N1,2.12%
2,Cc1ccc(C=NNC(=O)c2ccco2)cc1,-0.191%
3,Cc1ccccc1NC(=O)C(C)ON=Cc1cccc([N+](=O)[O-])c1 (stereo unspecified),4.13%
4,COc1ccc(/C=C/C(=O)c2cc(Br)ccc(=O)c2O)cc1,94.3% (active)
5,CC(=NNC(=O)c1nnn(-c2nonc2N)c1CSc1ccc(C)cc1)c1ccco1,4.06%
6,CCOC(=O)C1(CCOc2ccccc2)CCN(Cc2cc(OC)cc(OC)c2)CC1,1.85%
7,CC=C(C)C(=O)NCCN1C2=NCC(C(C)C)N2CC1Cc1ccc(O)cc1 (stereo unspecified),5.17%
8,Nc1nonc1-n1nnc(C(=O)NN=Cc2ccncc2)c1CN1CCCCC1,1.52%
9,Cc1ccc(N2C(=O)N3C(c4ccc(Br)cc4)C4C(=O)N(C(C)(C)C)C(=O)C4[C@]3(C)C2=O)cc1 (stereo partly specified),5.35%
10,O=C(NN=Cc1ccsc1)c1cc(-c2cccs2)nc2ccccc12,2.77%
11,O=C(CSc1nc2ccccc2c(=O)n1-c1ccc(F)cc1)NC1CC1,-2.32%
12,Cc1ccc(OCC(=O)NN=Cc2cc([N+](=O)[O-])ccc2N2CCCCC2)cc1,15.8%
13,CCOC(=O)C=c1sc(=Cc2c(OCC)ccc3ccccc23)c(=O)n1CC(=O)NCC1CCCO1 (stereo unspecified),-2.12%
14,COc1ccc(CN2CCC(=O)N(C(CO)CC(C)C)CC2)cc1 (stereo unspecified),3.45%
15,Cc1ccc(O)c(C(=O)C=Cc2ccc3c(c2)OCCO3)c1,-1.13%
16,CON=Cc1ccc(Sc2ccc(C)cc2)c([N+](=O)[O-])c1,-19%
17,COc1ccc(C(C)=NNC(=O)CSc2nnc(C)s2)cc1,6.45%
18,O=C(Nc1nnc(-c2ccco2)o1)c1ccc(S(=O)(=O)N2CCOCC2)cc1,1.85%
19,O=C(NC(Nc1nc2ccc([N+](=O)[O-])cc2s1)(C(F)(F)F)C(F)(F)F)c1ccccc1,100% (active)
20,COc1ccc(C2CC(=O)C=C(c3ccc(C)cc3)C2)cc1 (stereo unspecified),5.1%
21,N#CC(=NNc1cc(Cl)cc(Cl)c1)c1nnc2n1CCCCC2,0.845%
22,CN1CCc2c(sc(N=Cc3cc(Cl)ccc3O)c2C#N)C1,5.61%
23,COC(=O)Cc1ccc(OCC(=O)NC2CCCC2)cc1,2.26%

row,Structure (SMILES),inhibition
1,COC(=O)[C@]1(CC(C)C)NC(c2ccc(-c3ccc(F)cc3)c(OC)c2)C2C(=O)N(C)C(=O)C21 (stereo partly specified),-2.27%
2,COCCNC(=O)C1CCCN1S(=O)(=O)c1cccc2cccnc12 (stereo unspecified),6.77%
3,CCn1c(/C=C/c2ccc([N+](=O)[O-])o2)nc2ccccc2c1=O,11.2%
4,O=C1C=C(c2ccc3ncccc3c2)CC(c2ccc(F)cc2)C1 (stereo unspecified),-2.12%
5,O=C(CC(O)(C(F)(F)F)C(F)(F)F)Nc1ccc(Cl)c(Cl)c1,100% (active)
6,O=S(=O)(NN=Cc1cccc(F)c1)c1ccccc1,29.9%
7,S=C(Nc1ccccc1)Nc1ccc2ccccc2c1,-8.9%
8,O=C(Nc1ccc2ccccc2c1)/C(=C/c1cccc(Br)c1)NC(=O)c1ccco1,0.361%
9,O=S(=O)(NCc1ccccn1)c1ccc(Br)s1,8.79%
10,Cc1nnc(SCC(=O)NC2CCCC2)s1,-0.203%
11,Cc1ccc(C(=O)NNC(=O)C(C)Oc2ccc3ccccc3c2)o1 (stereo unspecified),0.442%
12,COc1ccc(C(C)=NNC(=O)C(NC(=O)c2ccccc2)c2n[nH]c(=O)c3ccccc23)c(OC)c1 (stereo unspecified),1.72%
13,CCCCCCCCn1c2c(c(=N)c3c1CCC3)CCCC2,100% (active)
14,CC(NC(=O)c1nc[nH]c1C(=O)N(C)Cc1ccccc1)C(=O)OC(C)(C)C (stereo unspecified),2.94%
15,CC(C)CCn1c(=O)c(C(=O)NN=Cc2cccc(F)c2)c(O)c2ccccc21,101% (active)
16,CCOc1cccc(-c2c(C(=O)NN=Cc3ccc(C)o3)nnn2-c2nonc2N)c1,4.52%
17,COc1ccc(-c2csc3ncnc(N4CCN(S(=O)(=O)c5ccccc5C#N)CC4)c23)cc1,96.6% (active)
18,Cc1cccc(NC(=NS(=O)(=O)c2ccccc2)c2ccccc2)n1,-0.262%
19,N#CC1=C(SCc2ccc(C#N)cc2)N=C(N)C(c2nc(-c3ccccc3)cs2)C12CCCCC2 (stereo unspecified),98.3% (active)
20,Oc1ccccc1C1=NN(c2ccccc2)C(c2ccccc2)C1 (stereo unspecified),94% (active)
21,O=C(CC(=O)NN=Cc1ccc(Cl)cc1Cl)NCc1ccccc1,3.6%
22,N#CC1=C(SCc2ccccc2)NC(=O)C(C#N)C12CCCC2 (stereo unspecified),13.6%
23,CCCn1c(=O)c(C(=O)NN=Cc2ccc(F)cc2)c(O)c2ccccc21,101% (active)

row,Structure (SMILES),inhibition
1,O=C(NN=Cc1ccccc1)c1ccc(CN2C(=O)c3cccc4cccc2c34)cc1,0.745%
2,CCOc1cc(C=NO)ccc1OCc1ccccc1F,7.66%
3,O=C(c1ccncc1)c1ccc([N+](=O)[O-])cc1,75% (active)
4,Cc1[nH]n(-c2cccc(Cl)c2)c(=O)c1-c1ccc(Cl)cc1,106% (active)
5,COC(=O)C(C=NOCc1ccc([N+](=O)[O-])cc1)NC(=O)c1cccc(Cl)c1 (stereo unspecified),-3.78%
6,CC(=O)OCC(=O)C1CCC2C3CCC4CC(O)CC[C@]4(C)C3C(=O)C[C@]12C (stereo partly specified),2.69%
7,O=C(O)CCC(=NNc1ncc(C(F)(F)F)cc1Cl)C(=O)O,4.71%
8,Cc1ccc(C=NNC(=O)CSc2nc3ccccc3n2C)s1,0.496%
9,O=C(NN=Cc1cc(Cl)cc([N+](=O)[O-])c1O)c1cccc(S(=O)(=O)N2CCOCC2)c1,5.65%
10,O=C(NN=Cc1c[nH]c2ccccc12)c1[nH]c2ccc(Br)cc2c1-c1ccccc1,86.5% (active)
11,CCCCCn1c(=O)c(C(=O)NCc2ccccc2)c(O)c2ccccc21,-1.56%
12,O=S(=O)([N-]c1nc2ccccc2nc1-[n+]1ccc(Cc2ccccc2)cc1)c1ccc(Br)s1,94.6% (active)
13,Cc1nnc(SCc2cc(=O)[nH]c(N3CCN(Cc4ccccc4)CC3)n2)s1,1.62%
14,C#CCOCCOCCOCCNc1nc(N2CCN(C(=O)C(Cc3cc4ccccc4[nH]3)n3cc(C(N)CC(C)C)nn3)CC2)nc(N2CCN(C(=O)C(Cc3ccc(O)cc3)n3cc(C(N)C(C)CC)nn3)CC2)n1 (stereo unspecified),-1.75%
15,CCOC1OC(C(=O)N2CCCCCCC2)=CC(c2ccc(C(F)(F)F)cc2)C1CCCO (stereo unspecified),7.41% and 6.78%
16,Cc1cccc(NC(=S)Nc2ccc(Cl)c(Cl)c2)c1,98.8% (active)
17,CCN(CC)c1ccc(C(=O)c2cnc(N=CN(C)C)s2)cc1,8.12%
18,Cc1cc(C)n(C(=O)C(C#N)=NNc2cc(Cl)cc(Cl)c2)n1,99.6% (active)
19,C/[N+]([O-])=C\c1ccc([N+](=O)[O-])o1,97.6% (active)
20,COc1ccc(-c2csc3ncnc(N4CCN(S(=O)(=O)c5cccc(F)c5)CC4)c23)cc1,2.78%
21,COC(=O)C1=C(C)N(c2ccc(C)cc2)/C(=C/c2ccc(O)cc2)C1=O,84.9% (active)
22,Cc1cccc(NC(=O)c2ccc([N+](=O)[O-])o2)c1,35.2%
23,Cc1nc2cc(NC(=O)Nc3cccc(F)c3)ccc2n1C,2.6%

row,Structure (SMILES),inhibition
1,Cc1[nH]c2ccccc2c1C=NNC(=O)CNC(=O)c1cccs1,2.5%
2,COc1c(N2CCN(C(=S)Nc3ccccc3F)C(C)C2)c(F)cc2c(=O)c(C(=O)O)cn(C3CC3)c12 (stereo unspecified),99.8% (active)
3,CC(C)(C)OC(=O)C1=C(CO)CS[C@@H]2[C@H](NC(=O)Cc3ccccc3)C(=O)N12,99.2% (active)
4,C[C@]12CCC(O)CC1CCC1C2CC[C@]2(C)C(O)CCC12 (stereo partly specified),7.5%
5,COC(=O)[C@@]1(Cc2ccc(OC)cc2)C2c3cc(C(=O)N4CCCC4)n(CCSCCO)c3CC2CN1C(=O)c1ccccc1 (stereo partly specified),3.17%
6,N#CC(=NNc1ccc(Cl)cc1)C(=N)N1CCCCC1,-2.55%
7,COc1ccc(S(=O)(=O)Nc2ccc3c(c2)C(=O)N(C(C)CO)CC(C)C(CN(C)CC2CC2)O3)cc1 (stereo unspecified),1.05%
8,COc1ccc(C=NNC(=O)C(=O)N2CCCCCC2)cc1,0.0129%
9,Cn1cc(Cl)c(C(=O)NNC(=S)Nc2cccc(Cl)c2)n1,4.73%
10,COc1cc(C=NNC(=O)c2cccc([N+](=O)[O-])c2)ccc1O,-1.37%
11,N#Cc1ccc(CSc2ncccn2)cc1,3.27%
12,NC1=NCC(Cc2ccc(O)cc2)N1CC1CCCCC1 (stereo unspecified),4.08% and -3.38%
13,CCC1=C2CCC3C(=O)N(CC)C(=O)C3C2[C@@]2(Cc3ccccc3)C(=NCCOC)OC(=O)N2C1=O (stereo partly specified),4.23%
14,CC(C)(C)OC(=O)NC(Cc1ccccc1)C(=O)NC(CO)C(O)C1CC1C(=O)NC1CC1 (stereo unspecified),2.57%
15,COc1ccc(CN2CCC(=O)N(C(CO)c3ccccc3)CC2)cc1OC (stereo unspecified),-2.15%
16,Cc1cc(C)n(C(=O)CCNC(=O)c2ccccc2Cl)n1,4.12%
17,O=C(O)c1ccc(NN=Cc2cc3ccccc3nc2Cl)cc1,-0.883%
18,Cn1c(NN=Cc2ccccc2)nc2sc3c(c2c1=O)CCC3,6.77%
19,O=C(Cc1ncc(C(F)(F)F)cc1Cl)Nc1cccc(Br)c1,-2.16%
20,COc1ccc(CCNC(=O)C(Sc2ccccn2)c2ccccc2)cc1OC (stereo unspecified),4.13%
21,COc1cccc(C=NNc2ncnc3c2ncn3Cc2ccccc2)c1O,9.44%
22,COC(=O)[C@]1(C)NC(c2ccc(-c3cccc(Cl)c3)c(OC)c2)C2C(=O)N(C)C(=O)C21 (stereo partly specified),4.06%
